MPTP block = blocks calcium-induced mitochondrial swelling; inhibition, % at 10 µM; actives 1.4% (n = 360,000); isolated mouse mitochondria, Ca2+ swelling absorbance, 30 min; AID 602449;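 active = inhibition of 50% or more, scaled per plate between neutral and stimulator controls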;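 note: 0% = DMSO wells given calcium and 100% = 1 mM EGTA wells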
Beta apoptosis = beta cell apoptosis inhibition | AID 435005 | protection from apoptosis, % (no concentration beside the values) | actives 0.8% (n = 300,000) | INS-1E cytokine-induced death, ATP luminescence, 48 h; percent of positive-control rescue, neutral wells zero;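 active = Every replicate reaches about 75%, or at least half do and their mean reaches it too, limit read from the data; inconclusive = At least half of replicates reach the limit but their mean does not; inactive = Under half of replicates reach the limit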;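 note: 0% = cytokine-treated negative control wells and 100% = positive control rescue; higher means more ATP so stronger rescue from cytokine killing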
Mdm2 MdmX PPI = disrupts the human Mdm2-MdmX interaction. O15151+Q00987. SaOS-2 split-luciferase Mdm2/MdmX complementation, luminescence. inhibition, % at 8 µM. actives 3% (n = 330,000). AID 485346;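 active = inhibition of at least 50% at 8 µM in the primary screen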
Target sequence (O15151 whole entry, looked up): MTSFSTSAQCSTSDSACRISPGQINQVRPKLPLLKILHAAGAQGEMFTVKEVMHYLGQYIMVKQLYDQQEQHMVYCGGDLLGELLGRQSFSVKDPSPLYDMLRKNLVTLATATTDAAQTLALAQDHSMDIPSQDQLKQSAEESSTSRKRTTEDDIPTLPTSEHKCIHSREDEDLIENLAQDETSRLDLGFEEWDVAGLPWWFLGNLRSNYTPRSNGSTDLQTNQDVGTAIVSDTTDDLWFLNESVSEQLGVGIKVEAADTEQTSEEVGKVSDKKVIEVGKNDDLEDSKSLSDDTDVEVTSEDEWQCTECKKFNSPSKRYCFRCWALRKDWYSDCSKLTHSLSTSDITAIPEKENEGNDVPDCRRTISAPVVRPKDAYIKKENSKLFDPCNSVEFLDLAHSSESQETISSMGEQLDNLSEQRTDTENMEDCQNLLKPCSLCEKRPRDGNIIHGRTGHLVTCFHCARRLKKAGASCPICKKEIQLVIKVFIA
Target sequence (Q00987 whole entry, looked up): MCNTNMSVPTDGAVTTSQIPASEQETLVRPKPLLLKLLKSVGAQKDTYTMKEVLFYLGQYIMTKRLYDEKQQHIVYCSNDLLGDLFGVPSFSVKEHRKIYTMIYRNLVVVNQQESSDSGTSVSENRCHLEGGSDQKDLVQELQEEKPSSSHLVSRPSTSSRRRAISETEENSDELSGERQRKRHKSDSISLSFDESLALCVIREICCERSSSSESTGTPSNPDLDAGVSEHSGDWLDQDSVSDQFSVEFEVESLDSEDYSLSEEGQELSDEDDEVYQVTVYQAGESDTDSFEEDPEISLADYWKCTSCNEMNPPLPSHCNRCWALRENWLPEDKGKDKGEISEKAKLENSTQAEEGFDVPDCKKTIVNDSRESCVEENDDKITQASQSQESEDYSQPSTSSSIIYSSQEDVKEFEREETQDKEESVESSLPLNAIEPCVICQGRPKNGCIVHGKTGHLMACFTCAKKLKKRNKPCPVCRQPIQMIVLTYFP
CSC inhib = blocks cancer stem cells; actives 1.1% (n = 300,000); inhibition, % at 7.5 µM; AID 2717; cancer stem cell-like cells viability, luminescence; in the data active = inhibition above about 75%; inconclusive = no clear call, values can overlap the other calls; tested in HMLE shEcad cells
Calb FLC = C. albicans growth modulation with fluconazole; growth inhibition, % (concentration not given with the values); C. albicans CaCi-2 (fluconazole-resistant clinical isolate) + fluconazole, Alamar Blue growth, 48 h; actives 0.57% (n = 300,000); AID 1979;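 active = growth inhibition above about 58% in most replicates, limit read from the data, passing the limit was not always enough; inconclusive = exactly half the replicates above a set limit; inactive = most replicates below a set limit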;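 note: all wells also contain fluconazole at 8 µg/ml as a sub-toxic cotreatment; 0% = median of DMSO wells and 100% = median of geldanamycin control wells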
Mdm2 MdmX conf = confirmation of human Mdm2/MdmX interaction inhibitors; actives 55% (n = 10,000); Mdm2-MdmX binding, luminescent assay; shares compounds with Mdm2 MdmX PPI; inhibition, % at 8 µM; AID 489028; in the data active = inhibition above about 40%
FLuc counter = counter-screen for Mdm2/MdmX inhibitors: full-length luciferase. shares compounds with Mdm2 MdmX PPI. SaOS-2 full-length luciferase counterscreen, luminescence. inhibition, % at 8 µM. actives 77% (n = 6,200). AID 504607;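 active = mean inhibition at 8 µM reaching about 37%, which flags the compound as non-specific, limit read from the data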;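 note: p53-null SaOS-2 cells with luciferase driven by a doxycycline-inducible promoter; compound on cells about two nights before reading with doxycycline added after day one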
MPTP counter = mitochondrial membrane potential, counter-screen; shares compounds with MPTP block; isolated mitochondria, Rhodamine 123 fluorescence; inhibition, % at 10 µM; actives 78% (n = 5,000); in the data active = inhibition above about 22%;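 note: 0% = DMSO vehicle and 100% = positive control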
MPTP swell DR = dose response confirmation of mitochondrial permeability transition pore inhibitors; IC50, µM; actives 58% (n = 780); shares compounds with MPTP block; isolated mitochondria swelling, absorbance; AID 651561; in the data active = IC50 below about 20 µM
MPTP cs DR = active in counter-screen for permeability transition pore inhibitors; actives 49% (n = 780); isolated mitochondria counterscreen, fluorescence read-out; shares compounds with MPTP block; IC50, µM; in the data active = IC50 below about 80 µM
An asterisk follows results filed as active; i = inactive; ? = inconclusive; / = not tested or not shown; ! = not active in a repeat. Compounds with a hit are over-represented: about 4.8% of the library has one in this group of screens.

SMILES	MPTP block	Beta apoptosis	Mdm2 MdmX PPI	CSC inhib	Calb FLC	Mdm2 MdmX conf	FLuc counter	MPTP counter	others
O=C(NCc1ccccn1)c1ccc(OC2CCN(Cc3ccc(Cl)s3)CC2)cc1	1	1	13	11	-4	/	/	/
Cn1cccc1C(=O)OCC(=O)Nc1ccc2c(c1)OCCO2	0	-6	-42	-9	/	/	/	/
O=C(Nc1ccc(NC(=O)c2cccc([N+](=O)[O-])c2)cc1)c1cccc([N+](=O)[O-])c1	2	2	-2	-6	12	/	/	/
CC1=NN(c2nc(-c3ccccc3)cs2)C(=O)C1	-5	2	-10	/	-1	/	/	/
O=C(Nc1ccc(Cl)c(Cl)c1)Nc1nnc(CC2=CCCCC2)s1	89*	84*	89*	31	-11	27	/	11	MPTP swell DR=3.5*;MPTP cs DR=<2.5*
COc1ccc(CN2CCC(C(=O)Nc3ccc(Oc4cccnc4)cc3)CC2)c(C)c1C	83*	-6	74*	44	34	34	53*	91*
Cc1c(CCOC(=O)C2C3CC4CC(C3)CC2C4)sc[n+]1CC(=O)c1ccc(Br)cc1 (configuration not stated)	100*!	52	67*	108*	29	16	/	-3	MPTP swell DR=3.7*;MPTP cs DR=21*
CCOc1cc(S(=O)(=O)n2ccnc2)ccc1Br	0	-14	4	2	0	/	/	/
O=C(Nc1ncc(Cc2cc(Cl)ccc2Cl)s1)c1ccc([N+](=O)[O-])cc1	51*	27	59*	40	-2	33	/	-4	MPTP swell DR=>100;MPTP cs DR=<2.5*
Cc1cc(/C=N/n2cnnc2)c(C)n1-c1ccc(OCc2ccc(Cl)cc2)cc1	114*	122*	61*	46	5	62*	92*	100*
O=C(C(=O)N1CCC(c2ccccc2)CC1)c1ccc(F)c(F)c1	6	/	/	/	/	/	/	/
COc1ccc(C[C@H]2CN3C(=NC[C@@H]3C(C)C)N2CCNC(=O)c2ccc(C)c(Br)c2)cc1	69*	27	64*	16	30	32	/	-4
CCOc1ccccc1N1CCN(C(=O)c2ccc(OCC(=O)N3CCOCC3)c(OC)c2)CC1	0	-7	2	-8	1	/	/	/
Fc1ccc(Nc2nc(-c3ccncc3)nc3ccccc23)cc1F	71*	8	82*	0	-12	81*	64*	45*
C=CC[n+]1c(/C=C2\C=Cc3cc(C)ccc3N2CC)ccc2ccccc21	112*	109*	85*	49	?	70*	28	78*
CCOC(=O)c1ccc(NC(=O)c2cccc(S(=O)(=O)N3c4ccccc4CC3C)c2)s1 (configuration not stated)	74*	36	57*	47	?	33	/	73*
CCN(CC)CCn1c(=N)n(CCOc2ccccc2)c2ccccc21	78*	-1	50*	41	-4	61*	62*	2	MPTP swell DR=i;MPTP cs DR=33*
Cc1cc(Nc2cccc([N+](=O)[O-])c2)n2c(nc3ccccc32)c1C#N	67*	108*	98*	83*	12	91*	31	93*
CC1(C(=O)NS(=O)(=O)c2ccc(F)cc2F)CCN1C(=O)c1ccccc1 (configuration not stated)	0	/	/	/	/	/	/	/
Clc1cccc(Nc2nc(-c3ccncc3)nc3ccccc23)c1	69*	21	93*	56	23	45*	18	83*
OC(Cc1ccccc1Br)c1ncc(-c2ccc(Cl)cc2)[nH]1 (configuration not stated)	4	/	/	/	/	/	/	/
Cc1cc(C)nc(/N=C(\N)Nc2cccc(OCc3ccccc3)c2)n1	83*	-28	73*	-12	-26	50*	66*	64*
O=C(CSc1nc(-c2ccco2)cc(C(F)(F)F)n1)Nc1ccc2c(c1)OCO2	4	-3	62*	46	1	65*	44*	/
O=C(Nc1ccc2snnc2c1)Nc1cccc2ccccc12	106*	41	67*	29	-5	20	/	69*
CCOc1ccc(S(=O)(=O)N2CCCC(C(=O)N3CCN(c4ccccc4)CC3)C2)cc1 (configuration not stated)	1	4	3	-2	-2	/	/	/
SMILES	MPTP block	Beta apoptosis	Mdm2 MdmX PPI	CSC inhib	Calb FLC	Mdm2 MdmX conf	FLuc counter	MPTP counter	others
O=C(Nc1ccc(C(O)c2ccccc2)cc1)[C@@H]1O[C@H](CO)[C@@H](O)[C@H]1O (some centres not stated)	0	/	/	/	/	/	/	/
O=C(Nc1cccc(Cl)c1)Nc1csc([N+](=O)[O-])c1	72*	126*	90*	?	-1	87*	39*	69*
C/C=C/C(=O)N1c2ccc(C)cc2C(C)=CC1(C)C	1	-2	19	0	-1	/	/	/
Oc1ccc(-c2[nH]ncc2-c2ccc(Cl)cc2)c(O)c1	7	6	25	33	11	/	/	/
NC(N)=Nc1nc(-c2ccccc2)c2cc(F)ccc2n1	82*	-1	66*	7	4	60*	49*	2	MPTP swell DR=6.2*;MPTP cs DR=47*
Cc1ccc(C2=CC(=O)C[C@H](c3ccc4c(c3)OCO4)C2)cc1	1	-3	23	42	/	/	/	/
Cc1cc(NC(=O)c2ccccc2F)n(-c2nc3ccccc3[nH]2)n1	2	28	31	19	3	/	/	/
S=C(NCC1COc2ccccc2O1)Nc1ccccc1 (configuration not stated)	3	-2	-14	1	9	/	/	/
CC(C)(CNC(=O)CO/N=C1/C=C2CCC3C(C(O)C[C@@]4(C)C3CC[C@]4(O)C(=O)CO)[C@@]2(C)CC1)C(O)C(=O)O (some centres not stated)	-1	-5	-36	-3	-6	/	/	/
CCOC(=O)Cc1nnc2c(Nc3ccc(Cl)cc3)nc3nonc3n12	94*	27	92*	56	-9	40*	44*	87*
ON=C(c1ccccc1)c1ccc2c3c(cccc13)CC2	2	/	/	/	/	/	/	/
Cc1cc(C)nc(/N=C(\N)Nc2ccc(OCCC(C)C)cc2)n1	100*	52	66*	48	-23	49*	53*	91*
Cc1cccc(CN2CCC(n3nccc3NC(=O)CCCc3ccccc3)CC2)n1	-1	-15	10	-1	0	/	/	/
COc1ccc(OC)c(-c2csc(NC(=O)CSCc3c(C)noc3C)n2)c1	1	1	-2	/	15	/	/	/
O=C(Nc1ccccc1)Nc1ccc(Br)c(Cl)c1	79*	59	87*	40	46	44*	48*	85*
c1ccc(CNc2nc(NCc3ccccc3)c3ccccc3n2)cc1	70*	114*	100*	135*	80*	75*	51*	109*

Source: PubChem BioAssay (several laboratories)
